Reference: PubChem BioAssay AID1209 (Sanford-Burnham Center for Chemical Genomics, 2008)
The campaign covered roughly 190,000 compounds. About 810 (0.43%) were called active. Rule as the data show it: active = inhibition above about 50%; inactive = the rest. The sample as a whole holds a higher share of actives than the screen did.

target: Mannose-6-phosphate isomerase (Homo sapiens) (UniProt P34949); assay: inhibitors of human PMI, primary screen, biochemical, fluorescence intensity, coupled assay (AID 1209); settings: purified PMI enzyme, at 20 µM, active compounds read high;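 also: plate controls were DMSO vehicle for no effect and wells lacking substrate for full effect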
Sequence (P34949 whole entry, looked up): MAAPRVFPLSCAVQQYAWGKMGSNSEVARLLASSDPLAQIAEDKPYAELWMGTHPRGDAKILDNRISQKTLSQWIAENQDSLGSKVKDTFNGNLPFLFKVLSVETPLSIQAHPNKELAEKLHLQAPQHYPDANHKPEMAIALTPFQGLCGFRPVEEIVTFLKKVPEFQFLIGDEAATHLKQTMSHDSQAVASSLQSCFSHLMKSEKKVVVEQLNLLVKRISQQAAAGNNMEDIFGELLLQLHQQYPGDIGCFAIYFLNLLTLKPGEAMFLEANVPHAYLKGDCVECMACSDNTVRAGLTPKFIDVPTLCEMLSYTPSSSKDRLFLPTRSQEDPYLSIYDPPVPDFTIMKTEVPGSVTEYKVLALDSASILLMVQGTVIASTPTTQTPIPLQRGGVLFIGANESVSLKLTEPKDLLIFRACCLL

Row | Compound | inhibition
1 | CCC(c1c(C)n(C)n(-c2ccccc2)c1=O)c1c(C)n(C)n(-c2ccccc2)c1=O | -4.4% (inactive)
2 | CC1(C)CC(N2CCCCC2)=CC(=[N+]2CCCCC2)C1 | 34.9% (inactive)
3 | CCOc1ccc2nc(N(CCN(CC)CC)C(=O)c3cccc([N+](=O)[O-])c3)sc2c1 | 33.9% (inactive)
4 | CC(C)CC(C(=O)NC1CCCCC1)N(Cc1cccs1)C(=O)c1snc(C(N)=O)c1N (stereo not given) | 101% (active)
5 | CCOc1cc(C(=S)N2CCOCC2)ccc1OC | 3.4% (inactive)
6 | O=C(NCCN1CCN(C(=O)c2cccs2)CC1)C(=O)Nc1ccc(Br)cc1 | -0.2% (inactive)
7 | CCOC(=O)Cc1csc(SCn2nnc3ccccc3c2=O)n1 | 1.9% (inactive)
8 | Cc1cc(=O)n2cccc(O)c2n1 | 71% (active)
9 | CC(C)(C=O)C1=CC(=O)c2ccccc2C1=O | -17.2% (inactive)
10 | O=C(NC1CCCC1)c1sc(=S)n2c1[nH]c(=O)c1ccccc12 | -4.7% (inactive)
11 | Cc1cc([N+](=O)[O-])c(C)cc1-c1ccc(/C=N/NC(=O)c2cccnc2)o1 | 8.6% (inactive)
12 | CN(C)C(=O)c1nc2ccccc2s1 | 4.6% (inactive)
13 | Cc1cccc(NC(=O)c2sc3nc4c(c(-c5cccs5)c3c2N)CN(C)CC4)c1 | -14.8% (inactive)
14 | COc1cc(NC(=O)C(C)Oc2ccccc2)c(C(=O)O)cc1OC (stereo not given) | 10.7% (inactive)
15 | O=C(O[C@@H]1Cc2c(O)cc(O)cc2O[C@@H]1c1cc(O)c(O)c(O)c1)c1cc(O)c(O)c(O)c1 | 67.2% (active)
16 | Fc1ccc(C2=Nn3c(Cc4ccccc4)nnc3SC2)cc1 | 11.2% (inactive)
17 | CCOC(=O)c1c(NCC2CCCO2)c2ccccc2[nH]c1=O (stereo not given) | -8.8% (inactive)
18 | CCCCNC(=O)CCC(=O)NNc1nc2ccccc2c2nc(C)nn12 | 6.3% (inactive)
19 | COc1ccc(NC(=S)N/N=C2\CC(C)(C)Oc3ccc(O)cc32)cc1 | 5.4% (inactive)
20 | N#Cc1c(NC(=O)CSc2n[nH]c(Cc3ccccc3)n2)oc(-c2ccccc2)c1-c1ccccc1 | -1.5% (inactive)
21 | O=[N+]([O-])c1cc(Cl)c2cccnc2c1O | 14.6% (inactive)
22 | CC(C)(C)NC(=O)NC(=O)Cn1ccsc1=N | 5.2% (inactive)
23 | O=C(CN1CCCC1)Nc1cc(F)ccc1F | -1.6% (inactive)
24 | Cc1c(C(=O)N2CCN(c3ccc(C(F)(F)F)cn3)CC2)oc2ccccc12 | 13.3% (inactive)
25 | CCc1ccc(C(=O)CSc2ncn[nH]2)cc1 | 42.1% (inactive)
26 | CC(NC(=O)c1sc2cc([N+](=O)[O-])ccc2c1Cl)C(C)(C)C (stereo not given) | 57.2% (active)
27 | C=CCSc1nc2sc3c(c2c(=O)n1CC)CCc1ccccc1-3 | 71.8% (active)
28 | Cc1ccc(C(=O)Nc2ccc(N3CCN(S(C)(=O)=O)CC3)cc2)cc1 | 0.4% (inactive)
29 | COc1ccc(/C=N/Nc2cc(N(C)C)nc(N(C)C)n2)cc1 | 61.2% (active)
30 | CCCC(=O)c1cc2c(cc1NC(=O)c1cccs1)OCCO2 | 6.8% (inactive)
